Fluor 339 460 – intrinsic fluorescence of library compounds, ex339/em460 – biochemical, MLSMR library, data from DPM-DC assay, artefact control, profiling panel. compound autofluorescence, ex339/em460 nm, NADH buffer; stronger effect = higher value; 1 = no-compound wells, NADH background. fluorescence fold increase at 10 µM. AID 709. hit rate 5.5% among 65,000;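 active = at 10 µM, mean starting fluorescence two-fold or more over control wells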;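 note: signal is the first read of a kinetic run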
DPM-DC inhibit – S. pneumoniae DPM-DC inhibition; hit rate 0.49% among 65,000; purified DPM-DC, PK/LDH coupled NADH fluorescence; calls only at 10 µM; AID 556;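 active = the 320 compounds with the highest percent inhibition in the single-dose primary screen, excluding strongly autofluorescent ones, cut at about 32% in these data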;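 note: kinetic rate of NADH fluorescence loss reporting ADP formed by the decarboxylase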
PMK inhibit – blocks S. pneumoniae phosphomevalonate kinase | purified PMK, PK/LDH-coupled NADH absorbance 340 nm | inhibition, % at 10 µM | hit rate 0.49% among 65,000 | AID 539;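 active = top-ranked compounds by inhibition in the single 10 µM screen, taking a fixed number of the strongest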;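 note: 0% = full reaction with DMSO carrier and 100% = background rate without enzyme reaction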
NADH enzymes – inhibitors of enzymes used to reach an NAD/NADH endpoint; coupled PK/LDH NADH assays, four targets; IC50, µM (highest dose often 10 µM), inactives show at the highest dose inhibition; hit rate 0.02% among 65,000; AID 774;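 active = single-dose screening hits from any of four coupled enzyme assays that gave an IC50 when retested across doses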;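 note: the DPM-DC format reads NADH fluorescence rather than 340 nm absorbance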
A340 absorber – compounds absorbing at 340 nm. compound absorbance at 340 nm, fold over control. fold change at 10 µM. 65,000 tested, under 10 active. AID 708;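 active = at 10 µM dose, initial 340 nm absorbance at least 2 fold that of control wells; inactive = change under 2 fold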;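 note: initial absorbance extrapolated from kinetic A340 decline of NADH oxidation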
Spn MK inh – inhibitors of Streptococcus pneumoniae mevalonate kinase | purified MK, PK/LDH-coupled NADH absorbance 340 nm | inhibition, % at 10 µM | hit rate 0.48% among 65,000 | AID 555;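 active = ranked among the strongest by inhibition in the single 10 µM screen, a fixed top-ranked set picked for dose follow-up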
Active calls of the source: *; i = inactive; · = no result shown; + = active, no number. This is a sample that favours compounds with a hit; in the whole collection about 6.8% have one here.

SMILES	Fluor 339 460	DPM-DC inhibit	PMK inhibit	NADH enzymes	A340 absorber	Spn MK inh
O=C1Nc2ccc(S(=O)(=O)NCc3ccco3)c3cccc1c23	2.2*	·	0	1%	1.1	1
Cc1noc(C)c1CSc1nnc2c(C)cc3ccccc3n12	1	i	3	4%	1	5
CC1CCCCN1Cc1nc2c(c(=O)n(C)c(=O)n2C)n1Cc1cccc2ccccc12 (stereo not given)	1.1	i	16	9%	1	11
O=C(COc1ccccc1)Nc1nnc(-c2ccc(Cl)s2)o1	2.1*	·	12	10%	1.1	7
CCOC(=O)N1CCN(c2c(-c3ccccc3)c3cc(Cl)ccc3[nH]c2=O)CC1	2.5*	i	1	6%	1.1	3
Cc1cc(C)n(-c2nc(NCc3cccnc3)c3c4c(sc3n2)COC(C)(C)C4)n1	3.7*	·	7	5%	1.1	2
O=C(Nc1cccc2ccccc12)OC1C=CS(=O)(=O)C1 (stereo not given)	1.1	i	11	8%	1	8
Cc1ccccc1-n1nc2c(c1NC(=O)c1ccc(Br)o1)CSC2	1.1	i	18	7%	0.98	2
COc1ccc(N2C(=O)c3ccccc3NC23CCCCC3)cc1	2.2*	·	6	4%	1.1	2
O=[n+]1cc(-c2cc3ccccc3o2)n([O-])c2c1CCCC2	2.9*	i	13	16%	1.2	12
Nc1cccc(-c2nc3ccccc3[nH]2)c1	2.2*	·	0	2%	0.99	3
CCOC(=O)c1c(NC(=O)OC)sc2c1CCC2	1.1	i	2	1%	0.99	2
Cn1nnnc1Sc1ncnc2scc(-c3ccccc3)c12	1.1	i	14	7%	0.98	7
Nc1ccccc1-c1nc2ccccc2[nH]1	3.8*	·	7	7%	1.1	7
COc1ccc(-c2nc3oc4cc(OC)ccc4c(=O)c3c(=O)n2Cc2ccco2)cc1	3.9*	·	4	3%	1.1	2
COc1cccc(N2CCN(Cc3cccnc3)CC2)c1	1	i	0	6%	1.1	51*
O=c1c(O)c(-c2cccs2)oc2ccccc12	3.7*	·	0	4%	1.2	8
CC(C)OCCCNC(=O)c1c(N)n(/N=C/c2ccccn2)c2nc3ccccc3nc12	1.4	i	3	4%	1.1	2
Cc1nc(NC(C)c2ccccc2)c2oc3ccccc3c2n1 (stereo not given)	1.1	i	17	10%	1	8
Cc1cc(N2CCCCC2)n2nc(C)c(-c3ccccc3)c2n1	1.9	i	9	9%	1	8
CCCCOCCCn1c(-c2ccco2)nc2nc3ccccc3nc21	4*	·	8	7%	1.1	5
NS(=O)(=O)c1ccc(CCNC(=O)COC(=O)C2CCCN2C(=O)c2cccs2)cc1 (stereo not given)	1	i	16	5%	1	0
CCOC(=O)CCc1c(C)c2ccc(OC(C)C(=O)OCC)c(C)c2oc1=O (stereo not given)	3.8*	·	3	2%	1.1	1
Cc1cccc(OCCCCCn2ccnc2)c1	1.1	i	0	16%	1	48*
CCn1cnc2sc(C(=O)N(Cc3ccc(N(C)C)cc3)Cc3ccco3)c(C)c2c1=O	1	i	10	5%	1	5
SMILES	Fluor 339 460	DPM-DC inhibit	PMK inhibit	NADH enzymes	A340 absorber	Spn MK inh
Cc1ccc(NC(=O)c2cc(N3CCOCC3)nc3ccccc23)cc1	1.6	i	7	10%	1	12
CCC(=O)Nc1c(C(=O)Nc2cccc(OC)c2)oc2ccccc12	1.3	i	9	5%	1.1	5
Nc1c(C(=O)NC2CCCC2)c2nc3ccccc3nc2n1/N=C/c1cccnc1	3.2*	+	0	15%	1.2	0
CCC(Oc1ccccc1)C(=O)Nc1ccc(-c2nnc(-c3ccco3)o2)cc1 (stereo not given)	2.8*	i	3	15%	1.1	12
O=c1c2c([nH]c3ccccc13)C(=C1CCCC1)CC2	2.1*	·	0	0%	1.1	0
Cc1nn(-c2ccccc2)c(C)c1C(=O)OCC(=O)c1c(N)n(CC(C)C)c(=O)n(C)c1=O	1.1	i	9	2%	0.99	0
COc1ccc(Cn2nnnc2C(c2ccccn2)N2CCN(c3cc(Cl)ccc3C)CC2)cc1 (stereo not given)	1	i	28*	3%	1	4
CCOC(=O)Nc1nnc(CCc2ccccc2)s1	2.6*	i	9	8%	1.1	7
CCOC(=O)c1cccc(NC(=O)c2cccs2)c1	1.2	i	5	5%	1	6
Cc1cc(=O)oc2c(CN3CCCCC3)c(O)c(Cl)cc12	2.4*	·	0	6%	1.1	12
N=c1c(S(=O)(=O)c2ccccc2)cc2c(=O)n3ccccc3nc2n1Cc1ccco1	4*	·	19	13%	1	7
CCC(C)NC(=O)CSC1=Nc2ccccc2C2=NC(CC(=O)NCc3ccc(F)cc3)C(=O)N12 (stereo not given)	2.8*	i	8	8%	1	17
COCCSc1ccccc1C(=O)NCc1ccco1	1.1	i	0	3%	1	8
CC(=O)N(Cc1ccc2c(c1)OCO2)C1CC(=O)N(CCc2ccccc2)C1=O (stereo not given)	1.1	i	0	0%	1	0
CC1(C)CC(=O)C=C(Nc2ccccc2F)C1	1.1	i	12	5%	1.1	3
CCOc1ccccc1NC(=O)CCC(=O)Nc1ccc2nc(N3CCN(C)CC3)cc(C)c2c1	3.8*	i	14	6%	1.1	0
CC(C)Cc1cc(C(=O)NCCCN2CCOCC2)no1	1.1	i	4	15%	1	40
N#Cc1c(-c2ccco2)cc(C2CC2)nc1N	2.3*	·	12	12%	1	·
CCOC(=O)N1CCN(c2nc(-c3cccc(OC)c3)cc(C(F)(F)F)n2)CC1	1.3	i	1	4%	0.99	11
Cc1cc(C)n(C(=O)C23CC4CC(CC(C4)C2)C3)n1	1.1	i	1	1%	0.98	5
Cn1nc(C(=O)NCC2CCCO2)c2ccccc2c1=O (stereo not given)	1.1	i	12	7%	1	8
O=C(O)c1cnn2c(C(F)(F)F)cc(-c3ccco3)nc12	1.2	i	0	1%	1.1	4
COc1cccc(OC)c1OCC(C)CNCC1CCCO1 (stereo not given)	1.1	i	0	17%	1	52*
COCCOC(=O)C1=C(C)N=C2SCCC(=O)N2C1c1cc(Br)ccc1OC (stereo not given)	1	i	13	9%	1.1	10
